Gal4-VP16 FLuc: counter-screen for ROR gamma inhibitors: Gal4-VP16 reporter; Drosophila S2 Gal4-VP16 UAS-luciferase, luminescence, 20 h; Potency, µM (titrated, usually from 53.6 µM), for the others: top-dose activity, negative = inhibition, usual class: inhibitors; 310,000 tested, 3.5% active; AID 2546;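 also: Gal4-VP16 expression switched on by copper sulfate through the metallothionein promoter; % is scaled to controls: 0 for no effect and ±100 for the full control effect; nearly all actives have a fitted effect of over 50% in size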
PINK1 modulator: PINK1 expression modulation | PINK1 immunofluorescence, high-content cytometry, 24 h | 410,000 tested, 0.2% active | Potency, µM (doses to about 76.6 µM), without a hit: at the top dose activation (PINK1 increase), actives largely listed as activators; active = well fitted activation curve with a large enough effect; inconclusive = small, poorly fitted or top-dose-only effect; cell line not stated here; also: % of control where 0% means no effect; nearly all actives have a fitted effect of over 65% in size
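Readout is PINK1 immunofluorescence, quantified alongside mitochondrial, cell and nuclear markers by laser-scanning microplate cytometry. Cells from a stable line were exposed to compound titrations (5 concentrations) for 24 hours, with CCCP controls.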
RORgamma inh: ROR gamma (mouse) transcription inhibition; P51450; Potency, µM (top dose mostly 53.6 µM), without a hit: at the highest dose activity change, negative = inhibition, hits mostly inhibitors; AID 2551; Drosophila S2 Gal4-RORgamma UAS-luciferase reporter, 20 h; 310,000 tested, 5.4% active; also: % is scaled to controls: 0 for no effect and ±100 for the full control effect; nearly all actives have a fitted effect of over 60% in size
Target sequence (P51450 whole entry, looked up, the tested form may be a part): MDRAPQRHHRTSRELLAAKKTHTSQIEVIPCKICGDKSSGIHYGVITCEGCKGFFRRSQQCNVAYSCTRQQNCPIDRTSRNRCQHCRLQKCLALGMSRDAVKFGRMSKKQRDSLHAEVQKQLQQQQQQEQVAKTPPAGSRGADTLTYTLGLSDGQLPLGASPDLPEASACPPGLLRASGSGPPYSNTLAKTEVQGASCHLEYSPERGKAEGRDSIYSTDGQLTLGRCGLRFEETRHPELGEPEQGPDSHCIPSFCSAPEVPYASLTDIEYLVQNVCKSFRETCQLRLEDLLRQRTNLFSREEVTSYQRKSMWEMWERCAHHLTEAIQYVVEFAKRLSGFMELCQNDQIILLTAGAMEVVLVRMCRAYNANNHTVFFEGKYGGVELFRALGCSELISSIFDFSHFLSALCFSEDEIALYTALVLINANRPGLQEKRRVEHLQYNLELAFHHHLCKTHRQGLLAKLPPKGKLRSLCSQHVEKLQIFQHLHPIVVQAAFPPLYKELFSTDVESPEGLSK
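Luciferase reporter read in Schneider cells carrying Gal4-RORγ (mouse) and UAS-Photinus luciferase; cells given compound 1 h before 700 uM copper sulfate induction, then incubated 20 h at ambient temperature.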
Sfp PPTase inh: Sfp phosphopantetheinyl transferase inhibition | Q9F4F7 | Biochemical Sfp PPTase activity, qHTS | Potency, µM, without a hit: largest response in the series, negative = inhibition, usual class: inhibitors | 310,000 tested, 3.5% active | AID 1490;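 also: the enzyme is Sfp with the accession as filed and its product quenches rhodamine fluorescence; 0% = enzyme reaction without inhibitor and -100% = no enzyme wells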
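Compounds were incubated with enzyme (final 15 nM) for 15 min at room temperature before substrate addition started the reaction. Fluorescence at 525 nm excitation, 598 nm emission was recorded immediately and after 30 minutes.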
ClpP mod: qHTS Assay for Activators of ClpP. purified B. subtilis ClpP, FRET peptide cleavage, 20 min. 340,000 tested, 1.9% active. Potency, µM (top dose mostly 57.5 µM), without a hit: at the highest dose activity change, negative = active. AID 651965, 2013. ATP-dependent Clp protease proteolytic subunit (Bacillus subtilis (strain 168)), P80244; active = well fitted falling curve with a large enough effect; inconclusive = small, poorly fitted or top-dose-only effect; inactive = no such curve, though single readings can be large or run the other way; also: the source files actives as falling curves though it sought activators and does not explain the sign; nearly all actives have a fitted effect of over 65% in size
Target sequence (P80244 whole entry, looked up): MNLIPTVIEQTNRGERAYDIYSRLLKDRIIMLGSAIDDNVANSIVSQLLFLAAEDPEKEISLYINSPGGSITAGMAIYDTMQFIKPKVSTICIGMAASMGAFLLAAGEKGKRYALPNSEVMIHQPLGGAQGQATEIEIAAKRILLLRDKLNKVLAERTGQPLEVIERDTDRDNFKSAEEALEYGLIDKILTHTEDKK
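ClpP 10 microg/mL final, pH 8 Tris/KCl buffer with BSA, glycerol, Tween-20; compound pinned in; FRET-FV substrate; RT 20 min; Ex320/Em430; ΔFRET vs ADEP 5.8 microM, DMSO, no enzyme.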
Epigenetic derep: regulators of epigenetic silencing causing reporter derepression in mouse cells. murine LDR cells, GFP reporter derepression, 30 h. Potency, µM (series often up to 53.9 µM), without a hit: at the highest dose GFP activation, usual class: activators. 280,000 tested, 0.2% active; also: % of control where 0% means no effect; nearly all actives have a fitted effect of over 60% in size
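Derepression of a silenced CMV-GFP reporter in murine LDR cells is scored by enumerating GFP-positive cells with a laser-scanning microplate cytometer after 30 hours of treatment at 37 C.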
The depositor's hits bear a star; ? = inconclusive; nt = no result shown; [ ] = another dose, or the depositor's remark. Sampled rows, rich in hits. Any-hit rate of the full collection: about 8.1%. Unless noted, calls follow the shape of the dose curve; as a rule, active = well fitted curve in the direction sought with a large enough effect; inconclusive = small, poorly fitted or top-dose-only effect, or another doubt; inactive = no such curve, though single readings can be large; an effect the other way counts as inactive or inconclusive. Potency is read from the fitted curve at half-maximal effect.

SMILES	Gal4-VP16 FLuc	PINK1 modulator	RORgamma inh	Sfp PPTase inh	ClpP mod	Epigenetic derep
OCc1cc([C@@H](O)CNCCCCCCOCCCCc2ccccc2)ccc1O	-23%	1%	?	-7%	2%	?
CCOc1ccc(NC(=S)Nc2ccc(C)c([N+](=O)[O-])c2)cc1	?	5%[38.3 µM]	14µM*	-4%	1%	2%
Cc1cccc(C2c3[nH]c4ccccc4c3CCN2C(=O)c2cc(CC(C)C)[nH]c(=O)n2)n1 (stereo unspecified)	?	0%	13µM*	-7%	-3%	-1%
O=C(NC(=S)NCc1ccccc1)c1ccc2c(c1)OCO2	11µM*	-1%	7.9µM*	3%	2%	-1%
Cc1c(/C(O)=C2/C(=O)C(=O)N(CCN3CCOCC3)C2c2cccs2)cnn1-c1ccccc1 (stereo unspecified)	0%	2%	0%	-1%	11µM*	-1%
Cc1onc(-c2ccccc2)c1C(N)=O	nt	-1%	6%[0.365 µM]	5%	-1%	2%
COc1ccc(OCC(=O)Nc2nc3ccc(NC(C)=O)cc3s2)cc1	-19%	6%	1%	-16%	-3%	6%
O=C(c1ccccc1)c1ccc(N2CCN(C(=O)c3cccc(F)c3F)CC2)c(F)c1	13µM*	1%	?	-1%	-7%	nt
Cc1ccc(C)c(N2CCN(C(=O)c3cc(S(=O)(=O)N4CCC(C)CC4)cn3C)CC2)c1	nt	1%	nt	nt	0%	0%
Cc1cccc(N2CCn3c2nc2c3c(=O)n(CCCc3ccccc3)c(=O)n2C)c1	nt	0%	nt	nt	?	0%
COc1ccccc1N/C=C/c1onc(C)c1[N+](=O)[O-]	?	5%	11µM*	4%	2%	?
C#CCOc1c(Cl)cc(/C=N/NC(N)=S)cc1OCC	?	2%	14µM*	9%	-7%	0%
CS(=O)(=O)N1CCN(C2C3CC4CC(C3)CC2C4)CC1 (stereo unspecified)	4%	3%	0%	13%	-2%	-1%
CCOC(=O)C1(CCOc2ccccc2)CCN(Cc2nccn2CC)CC1	?	1%	5µM*	16%	nt	1%
N#CC(C#N)=C(Nc1ccc(F)cc1)SCc1cccc(F)c1	14µM*	?	?	14%	-3%	1%
Clc1ccccc1-c1cncnc1NCCN1CCOCC1	3%	-1%	-28%	24%	nt	nt
CC(C)=C1CCC(C)CC1=NNC(N)=S (stereo unspecified)	nt	8%	nt	nt	2%	nt
COC(=O)C1=C(c2ccccc2)c2ccccc2S(=O)(=O)N1CC(=O)Nc1ccc(OC)cc1OC	nt	0%	nt	nt	0%	-2%
COc1ccc(/C=N/c2sc3c(c2C#N)CCN(Cc2ccccc2)C3)c(O)c1	18%	nt	21%	15%	nt	3%
COc1ccc(NC(=O)Cn2nnc(C(=O)NCc3ccccc3Cl)c2N)cc1Cl	nt	23%	nt	nt	-1%	0%
Cc1ccc(S(=O)(=O)/N=C(/NC(=S)Nc2ccccc2)c2ccccc2)cc1	3%	-1%	-34%	-15%	0%	-1%
CC(C)Cc1ccc(C(C)C(=O)Nc2ccc(O)cc2)cc1 (stereo unspecified)	18µM*	3%	?	19%	-2%	8%
S=C(c1ccc(-c2ccc(Cl)cc2Cl)o1)N1CCCC1	-11%	11%	-12%	14µM*	3%	?
O=C(CCCc1nc2ccccc2s1)N1CCN(c2ccccc2F)CC1	2%	-1%	48%	-4%	-1%	0%
COc1cccc(NC(=O)Nc2ccncc2)c1	-20%	-1%	13%	-1%	-1%	-3%
SMILES	Gal4-VP16 FLuc	PINK1 modulator	RORgamma inh	Sfp PPTase inh	ClpP mod	Epigenetic derep
COc1ccc(/C=N/NC(=O)c2cccnc2)cc1O	-1%	0%	13%	23%	1%	nt
CC(C)(C)N=C1NN=C(c2cc3ccccc3o2)CS1	?	?	6.3µM*	-20%	-3%	-1%
CC(C)Oc1ccccc1OCCCOc1cccc2cccnc12	-27%	-1%	14µM*	-1%	nt	-3%
O=C(Nc1ccc(S(=O)(=O)N(Cc2ccccc2)c2ccccc2)cc1)c1ccc(F)cc1	nt	3%	nt	nt	?	-3%
COCCNC(=S)NNC(=O)c1cc(-c2cccnc2)nc2ccccc12	?	1%	13µM*	11%	2%	nt
S=C(Nc1ccccc1)N1CCn2c1nc1ccccc12	5µM*	nt	0.56µM*	22%	-10%	3%
COc1ccc(OC)c(-c2c3c([nH]c(=S)c2C#N)CCCC3)c1	?	0%	16µM*	22µM*	nt	-1%
CCOc1ccccc1OCCC(=O)Nc1ccc(F)c(Cl)c1	?	5%	?	2%	7%	-1%
CCOc1ccc(OCC(=O)Nc2nnc3n2CCS3)cc1	nt	-1%	nt	nt	-1%	1%
O=C(CCCCCNc1nc(=S)[nH]c2ccccc12)N1CCN(c2ccccn2)CC1	?	nt	10µM*	-7%	nt	-1%
CCCc1cc(=O)n2[nH]c(-c3ccc(Br)cc3)cc2n1	5%	29%	?	1%	?	1%
C#CCn1cc(/C=N/Nc2nc3ccccc3[nH]2)c2ccccc21	?	1%	16µM*	11µM*	-1%	1%
CCOc1ccccc1NC(=O)C(=O)CC(=O)c1cccc(OC)c1	7.9µM*	0%	3.5µM*	18%	0%	nt
Cc1ccnc(NC(=S)NC(=O)/C=C/c2ccco2)c1	1.8µM*	18%	7.1µM*	-15%	7%	0%
CCOC(=O)c1cc2occc2n1Cc1c(F)cccc1Cl	5%	1%	26%	-18%	-2%	1%
Cc1ccc(-c2c(C)c(-c3ccc(F)cc3)nc(N)c2C#N)o1	-14%	16%	-29%	18µM*	-16%	-1%
CCNC(=S)Nc1ccc(Oc2ccccc2)cc1	nt	-1%	nt	nt	-1%	nt
Cc1ccc(C2SCC(=O)N2Cc2cn3ccsc3n2)o1 (stereo unspecified)	-11%	0%	-1%	56µM*	-1%	-1%
CCn1c(=O)c(C(=O)Nc2ccccc2)c(O)c2ccccc21	-3%	15%	18%	3%	-1%	nt
COc1ccc(C(=O)NC(=S)N2CCC(C)CC2)cc1	4µM*	0%	1.4µM*	-4%	-2%	-1%
COCCn1c(=O)c(-c2ccc(Cl)cc2)nc2cnc(N(C)C)nc21	7%	2%	-2%	1%	nt	nt
Cc1ccc(O)c(-c2cc(C(F)(F)C(F)F)nc(-c3ccccc3)n2)c1	-1%	9%	-1%	10%	25µM*	0%
COc1ccc(Br)cc1/C=N/N1C(=O)CSC1=S	-24%	-2%	14µM*	-9%	nt	nt
CCOc1ccc(C2c3c(oc4cc(C)c(C)cc4c3=O)C(=O)N2CCCN2CCOCC2)cc1 (stereo unspecified)	-16%	0%	?	50µM*	0%	-3%

Bioassay records from PubChem BioAssay.
